According to PubChem BioAssay (NCATS):
Values joined by “and” are separate entries in the source; they are usually repeats but may differ in a detail not shown here. Equal entries are not always repeated. Inconclusive results are not listed. Where a call stands in place of a potency, no number is given. Values without a mark were called inactive. Active and inactive are the calls of the source. Calls follow the shape of the dose curve; as a rule, active = well fitted curve in the direction sought with a large enough effect; inconclusive = small, poorly fitted or top-dose-only effect, or another doubt; inactive = no such curve, though single readings can be large; an effect the other way counts as inactive or inconclusive.

Tests used:
[1] = target: Calcium and integrin-binding protein 1 (Homo sapiens) (UniProt Q99828); assay: Primary qHTS for Identification of Calcium Integrin Binding Protein 1 (CIB1) Competitor (AID 1508620);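 also: GST tagged CIB1 binding a fluorescein labelled alphaIIb integrin peptide tracer; top concentration of the series differs between compounds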
Sequence of Calcium and integrin-binding protein 1 (Homo sapiens) (Q99828 whole entry, looked up): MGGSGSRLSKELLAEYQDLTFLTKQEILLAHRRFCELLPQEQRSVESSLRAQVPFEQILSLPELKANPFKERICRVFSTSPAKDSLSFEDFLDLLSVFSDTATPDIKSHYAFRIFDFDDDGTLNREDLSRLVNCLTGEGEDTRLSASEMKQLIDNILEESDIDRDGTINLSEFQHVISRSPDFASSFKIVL
Summary of the method: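 Fluorescence polarization competition: CIB1-GST (1 uM final) preincubated with compound 15 min at room temperature, then FITC-labeled alphaIIb peptide (100 nM final) added for another 15 min. Polarization read at Ex 480/Em 540.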

[2] = Primary qHTS for inhibitors of nuclear receptor binding SET domain protein 2 (NSD2) in an isogenic RCH-ACV NSD2 p.E1099K mutant (9B) (AID 1645876); also: nearly all actives have a fitted effect of over 70% in size; also: potency is read from the fitted curve at half-maximal effect
[3] = Primary qHTS for inhibitors of nuclear receptor binding SET domain protein 2 (NSD2) in an RCH-ACV wild type WT cells (2C) (AID 1645877); also: nearly all actives have a fitted effect of over 70% in size; also: potency is read from the fitted curve at half-maximal effect

| Structure (SMILES) | Potency [1] | Potency [2] | Potency [3] | activity change, negative = inhibition [1] |
| --- | --- | --- | --- | --- |
| Cc1[nH]c2ccc(F)cc2c1-c1nc2c3cccnc3c3ncccc3c2[nH]1 | inactive | 1.21 µM (active) | 1.08 µM (active) | – |
| COC1CC/C=C(\C)C(=O)Nc2cc(O)cc(c2)CC(C)CC(OC)C(O)C(C)/C=C(\C)C1OC(N)=O (stereo unspecified) | inactive | 2.52 µM (active) | 2.82 µM (active) | – |
| COc1cc2nc(N3CCN(C(=O)c4ccco4)C4CCCCC43)nc(N)c2cc1OC (stereo unspecified) | inactive | 2.3 µM (active) | 3.65 µM (active) | – |
| CC[C@H]1OC(=O)[C@H](C)[C@@H](O[C@H]2C[C@@](C)(OC)[C@@H](O)[C@H](C)O2)[C@H](C)[C@@H](O[C@H]2O[C@H](C)C[C@H](N(C)C)[C@H]2O)[C@](C)(O)C[C@@H](C)C(=O)[C@H](C)[C@@H](O)[C@]1(C)O | inactive | inactive | inactive | – |
| C=C1C(=O)OC2/C=C(\COC(C)=O)CC/C=C(\C=O)CC(OC(=O)C(C)CC)C12 (stereo unspecified) | inactive | 3.17 µM (active) | 2 µM (active) | – |
| Cc1nc(NC(=O)N2CCCC2C(N)=O)sc1-c1ccnc(C(C)(C)C(F)(F)F)c1 (stereo unspecified) | inactive | 2.35 µM (active) | 2.63 µM (active) | – |
| CCN1CCN(Cc2ccc(NC(=O)c3ccc(C)c(Oc4ncnc5[nH]c(C)cc45)c3)cc2C(F)(F)F)CC1 | inactive | 2.05 µM (active) | 2.3 µM (active) | – |
| Cc1cc(-c2nc3cc(F)ccc3s2)ccc1NC(=O)[C@@H](N)CCCCN | inactive | 5.25 µM (active) | 4.17 µM (active) | – |
| CCc1cccc(CC)c1-n1c(C=C(C)C)c(C(=O)N2CCNCC2)cc(-c2nc(-c3ccc(C(F)(F)F)cc3)cs2)c1=O | inactive | 8.93 µM (active) | 10 µM (active) | – |
| CC(C)=CCC/C(C)=C/COCC1OC(n2ccc(=O)[nH]c2=O)C(O)C1O (stereo unspecified) | inactive | 4.01 µM (active) | 2.01 µM (active) | – |
| CC[C@@H](C)[C@@H]1OC2(C=C[C@H]1C)C[C@@H]1C[C@H](C/C=C(\C)[C@H](O[C@H]3C[C@H](OC)[C@H](O[C@H]4C[C@H](OC)[C@H](NC(C)=O)[C@H](C)O4)[C@H](C)O3)[C@H](C)/C=C/C=C3\CO[C@H]4[C@H](O)C(C)=C[C@@H](C(=O)O1)[C@@]34O)O2 (stereo partly specified) | inactive | 8.01 µM (active) | 5.05 µM (active) | – |
| Nc1ncnc2c1nc(Cl)n2C1OC2COP(=O)(O)OC2C1O (stereo unspecified) | inactive | 2.05 µM (active) | 2.9 µM (active) | – |
| NS(=O)(=O)c1ccc(NC(=O)Nc2ccc(F)cc2)cc1 | inactive | inactive | inactive | – |
| COc1c(CCC(=O)O)cccc1O[C@@H]1O[C@H](CO)[C@@H](O)[C@H](O)[C@H]1O | inactive | inactive | inactive | – |
| O=C(NO)c1cnc(N2CCN(S(=O)(=O)c3ccc4ccccc4c3)CC2)nc1 | inactive | 0.252 µM (active) | 0.252 µM (active) | – |
| C[C@H](Oc1cc(-c2cnn(C3CCNCC3)c2)cnc1N)c1c(Cl)ccc(F)c1Cl | inactive | 11.5 µM (active) | 12.9 µM (active) | – |
| NC(=O)CCCSc1nc(N)nc(-c2c(Cl)cc3c4c(cccc24)COC3)n1 | inactive | 0.183 µM (active) | 0.23 µM (active) | – |
| c1cc(-c2cnn3cc(-c4ccc(N5CCNCC5)cc4)cnc23)c2cccnc2c1 | inactive | 5.25 µM (active) | 4.17 µM (active) | – |
| COCCNCc1ccc(-c2cc3nccc(Oc4ccc(NC(=O)C5(C(=O)Nc6ccc(F)cc6)CC5)cc4F)c3s2)nc1 | inactive | 2.9 µM (active) | 2.63 µM (active) | – |
| COc1ccc(C2Oc3c(OC)cc(CCCO)cc3C2COC2OC(CO)C(O)C(O)C2O)cc1OC (stereo unspecified) | inactive | inactive | inactive | – |
| C=C1CC[C@H]2C(=C)CC[C@H]3C(=C)C(=O)O[C@@H]3[C@@H]12 | inactive | 16.3 µM (active) | 10.3 µM (active) | – |
| OC[C@H]1O[C@@H](OC/C=C/c2ccc(O)cc2)[C@H](O)[C@@H](O)[C@@H]1O | inactive | inactive | inactive | – |
| COC(=O)N1CC2(CC2)C[C@H](C(=O)NO)[C@H]1C(=O)N1CCN(c2ccccc2)CC1 | inactive | inactive | inactive | – |
| C=C[C@@]12COC(=O)C(=C)[C@@H]1[C@@H](O)[C@H](C(=C)C(=O)OC)[C@@H](O)C2 | inactive | inactive | inactive | – |

| Structure (SMILES) | Potency [1] | Potency [2] | Potency [3] | activity change, negative = inhibition [1] |
| --- | --- | --- | --- | --- |
| CCC/C=C/C=C/C1CC(O)C2(O)C(=O)OCC12 (stereo unspecified) | inactive | inactive | inactive | – |
| CN1CC[C@@H](c2c(O)cc(O)c3c(=O)cc(-c4ccc(C(F)(F)F)cc4Cl)oc23)[C@@H]1CO | inactive | 18.6 µM (active) | 16.6 µM (active) | – |
| C=C1C(=O)O[C@@H]2/C=C(\C)CC/C=C(\C)CC[C@@H]12 | inactive | 14.5 µM (active) | 7.28 µM (active) | – |
| CCC(C)C(=O)O[C@H]1[C@@H](OC(=O)c2ccoc2)C[C@](C)(O)[C@]23OC(C)(C)[C@H](C[C@H](OC(=O)c4ccoc4)[C@]12COC(C)=O)[C@H]3OC(C)=O (stereo partly specified) | inactive | inactive | inactive | – |
| C=C[C@]1(C)C[C@H](O)[C@H]2C(=C)C(=O)O[C@@H]2[C@H]1C(=C)CO | inactive | 18.3 µM (active) | 14.5 µM (active) | – |
| CC(=O)O[C@@H]1[C@@H](OC(C)=O)[C@H](C)O[C@@H](O[C@H]2[C@@H]3C=CO[C@@H](O[C@@H]4O[C@H](CO)[C@@H](O)[C@H](O)[C@H]4O)[C@@H]3[C@@]3(CO)O[C@@H]23)[C@@H]1OC(=O)/C=C/c1ccccc1 | inactive | 6.82 µM (active) | 4.83 µM (active) | – |
| COc1ccc(CCO[C@@H]2O[C@H](CO[C@H]3OC[C@](O)(CO)[C@H]3O)[C@@H](OC(=O)/C=C/c3ccc(O)c(O)c3)[C@H](O[C@@H]3O[C@@H](C)[C@H](O)[C@@H](O)[C@H]3O)[C@H]2O)cc1OC | inactive | 6.08 µM (active) | 4.83 µM (active) | – |
| COc1cc(N2CCC(N3CCN(C)CC3)CC2)ccc1Nc1ncc(Cl)c(Nc2ccccc2P(C)(C)=O)n1 | inactive | 3.65 µM (active) and 1.05 µM (active) | 4.09 µM (active) and 1.48 µM (active) | – |
| CC(C)C[C@H](C(=O)O)c1cc(-c2ccc(C(F)(F)F)cc2)cc(-c2ccc(C(F)(F)F)cc2)c1 | inactive | 9.16 µM (active) | 11.5 µM (active) | – |
| C=C1[C@H]2CC[C@H](C(=O)O)[C@@]23CC[C@H](C3)C1(C)C | inactive | inactive | inactive | – |
| C/C=C(\C)C(=O)O[C@H]1C=C(CO)C(=O)[C@H](OC(C)=O)[C@H]1C(C)C | inactive | 2.84 µM (active) | 2.84 µM (active) | – |
| CC(C)C[C@@H](N)C(=O)N[C@H]1C(=O)N[C@@H](CC(N)=O)C(=O)N[C@H]2C(=O)N[C@H]3C(=O)N[C@H](C(=O)N[C@H](C(=O)O)c4cc(O)cc(O)c4-c4cc3ccc4O)[C@H](O)c3ccc(c(Cl)c3)Oc3cc2cc(c3O[C@@H]2O[C@H](CO)[C@@H](O)[C@H](O)[C@H]2O[C@H]2C[C@](C)(N)[C@H](O)[C@H](C)O2)Oc2ccc(cc2Cl)[C@H]1O | inactive | inactive | inactive | – |
| O=C(Nc1nc2cc(C(F)(F)F)cc(NC3CC3)n2n1)c1cccnc1 | inactive | 2.3 µM (active) | 1.83 µM (active) | – |
| C=C1CO[C@@]2(O[C@H]3CC4C5CC=C6C[C@@H](O)C[C@@H](O[C@@H]7OC[C@H](O)[C@H](O[C@@H]8OC[C@@H](O)[C@H](O)[C@H]8O)[C@H]7O[C@@H]7O[C@@H](C)[C@H](OC(C)=O)[C@@H](OC(C)=O)[C@H]7OC(C)=O)[C@]6(C)C5CC[C@]4(C)[C@@H]3[C@@H]2C)[C@@H](O)[C@H]1OC1OC(C)C(O)C(O)C1O (stereo partly specified) | – | 2.18 µM (active) | 2.18 µM (active) | -5.12% [at 12.4 µM] |
| CC(C)=CCC[C@](C)(O[C@@H]1O[C@H](CO[C@@H]2OC[C@@H](O)[C@H](O)[C@H]2O)[C@@H](O)[C@H](O)[C@H]1O)[C@H]1CC[C@]2(C)[C@@H]1[C@H](O)C[C@@H]1[C@@]3(C)CC[C@H](O[C@@H]4O[C@H](CO)[C@@H](O)[C@H](O)[C@H]4O)C(C)(C)[C@@H]3CC[C@]12C | inactive | inactive | inactive | – |
| CCC(CC)(NC(=O)C(C)C)C(=O)N[C@@H](CCCN=C(N)N)C(=O)NC1(C(=O)NC(c2ccc(F)cc2)c2ccc(F)cc2)CCCC1 | inactive | inactive | inactive | – |
| C=C1C(=O)O[C@@H]2C[C@@]3(C)C[C@@H](O)C[C@H](C)C3=C[C@H]12 | inactive | 7.28 µM (active) | 5.15 µM (active) | – |
| Fc1ccc2[nH]ccc2c1-c1nc(N2CCOCC2)c2sc(CN3CCN(CC4CC4)CC3)cc2n1 | inactive | 205 nM (active) and 3.72 µM (active) | 365 nM (active) and 833 nM (active) | – |
| O=C(O)C1=CO[C@@H](O[C@@H]2O[C@H](CO)[C@@H](O)[C@H](O)[C@H]2O)[C@@H]2C(CO)=CC[C@H]12 | inactive | inactive | inactive | – |
| COc1cc(/C=C/C(=O)NCCn2c(C(F)(F)F)cc3ccccc32)cc(OC)c1OC | inactive | inactive | inactive | – |
| C=C1C(=O)O[C@@H]2C[C@H](C)C3=CC(=O)[C@H](O)[C@@]3(C)C[C@H]12 | inactive | 25.8 µM (active) | 18.3 µM (active) | – |
| CC(=O)C=C=C1C(C)(C)CC(O)CC1(C)O[C@@H]1O[C@H](CO[C@H]2OC[C@](O)(CO)[C@H]2O)[C@@H](O)[C@H](O)[C@H]1O (stereo partly specified) | inactive | inactive | inactive | – |
| CCCCCCCCn1cc(CN(CC)CC)c2cc(-c3cnc(N)nc3)ccc21 | inactive | 4.09 µM (active) | 3.25 µM (active) | – |
